Measurements reported in the supplement of paper PMC6555819.

Columns and labels:
Experiment in all cases: PBM binding z-score (relative to random genomic background probes); higher = stronger binding; sequences stand for … in GC…GCGATTGACAGCGTAGAATGAAGG
[1] = system: FXR:RXRa (NR concentration 270 nM, RXRa partner concentration 90 nM)
Summary of the method: (§1)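 For binding z-scores, the reference was random background probes on custom Agilent 4×180K protein-binding microarrays. These arrays were incubated 1 h with ligand-free nuclear receptor dimers in PBS pH 7.4, 2% milk, 0.02% Triton X-100, 1 mM DTT, 0.2 mg/mL BSA and 0.4 mg/ml salmon testes DNA. Fluorescence was scanned after antibody detection of each partner (one per run) and regression-normalized.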

[2] = system: LXRa:RXRa (NR concentration 270 nM, RXRa partner concentration 90 nM)
Summary of the method: as §1

[3] = system: LXRa homodimer (NR concentration 270 nM)
Summary of the method: as §1

[4] = system: LXRb:RXRa (NR concentration 270 nM, RXRa partner concentration 90 nM)
Summary of the method: as §1

[5] = system: LXRb homodimer (NR concentration 270 nM)
Summary of the method: as §1

[6] = system: PPARa:RXRa (NR concentration 270 nM, RXRa partner concentration 90 nM)
Summary of the method: as §1

[7] = system: PPARg:RXRa (NR concentration 180 nM, RXRa partner concentration 90 nM)
Summary of the method: as §1

[8] = system: PPARg:RXRa 270nM:90nM, anti-RXR (NR concentration 270 nM, RXRa partner concentration 90 nM)
Summary of the method: as §1

[9] = system: PPARg:RXRa 30nM:10nM, anti-RXR (NR concentration 30 nM, RXRa partner concentration 10 nM)
Summary of the method: as §1

[10] = system: PPARg:RXRa 90nM:30nM, anti-RXR (NR concentration 90 nM, RXRa partner concentration 30 nM)
Summary of the method: as §1

[11] = system: PPARg:RXRa DBDmut IVT, anti-RXR (DBD mutation: RXRa K156A/R161A, NR concentration 270 nM, RXRa partner concentration 90 nM)
Summary of the method: as §1

[12] = system: PPARg:RXRa IVT, anti-PPARg (NR concentration 270 nM, RXRa partner concentration 90 nM)
Summary of the method: as §1

[13] = system: PPARg DBDmut:RXRa IVT, anti-PPARg (DBD mutation: PPARg1 K132A/R137A, NR concentration 270 nM, RXRa partner concentration 90 nM)
Summary of the method: as §1

[14] = system: PPARg DBDmut IVT, anti-PPARg (DBD mutation: PPARg1 K132A/R137A, NR concentration 270 nM)
Summary of the method: as §1

[15] = system: PPARg homodimer (NR concentration 180 nM)
Summary of the method: as §1

[16] = system: PXR:RXRa (NR concentration 270 nM, RXRa partner concentration 90 nM)
Summary of the method: as §1

[17] = system: PXR homodimer (NR concentration 270 nM)
Summary of the method: as §1

[18] = system: RARa:RXR (NR concentration 270 nM, RXRa partner concentration 90 nM)
Summary of the method: as §1

[19] = system: RARa homodimer (NR concentration 270 nM)
Summary of the method: as §1

[20] = system: RARb:RXRa (NR concentration 270 nM, RXRa partner concentration 90 nM)
Summary of the method: as §1

| Sequence | PBM binding z-score [1] | PBM binding z-score [2] | PBM binding z-score [3] | PBM binding z-score [4] | PBM binding z-score [5] | PBM binding z-score [6] | PBM binding z-score [7] | PBM binding z-score [8] | PBM binding z-score [9] | PBM binding z-score [10] | PBM binding z-score [11] | PBM binding z-score [12] | PBM binding z-score [13] | PBM binding z-score [14] | PBM binding z-score [15] | PBM binding z-score [16] | PBM binding z-score [17] | PBM binding z-score [18] | PBM binding z-score [19] | PBM binding z-score [20] |
| --- | --- | --- | --- | --- | --- | --- | --- | --- | --- | --- | --- | --- | --- | --- | --- | --- | --- | --- | --- | --- |
| ATCTCTAGGTAAAAGTTCATTGAATCCCGAGGAT | 2.13 | 3.38 | 4.04 | 2.13 | 1.06 | 4.7 | 8.45 | 7.53 | 7.5 | 8.69 | 1.93 | 3.85 | 1.8 | 0.918 | 1.37 | 3.67 | 3.67 | 2.6 | 0.624 | 2.84 |
| ATCTCTAGGTTAAGTTCAGTGAAAGATCGATAGA | 1.78 | 2.76 | 1.8 | 1.49 | 1.76 | 2.41 | 1.87 | 2.34 | 1.11 | 1.83 | 3.77 | 3.34 | 1.74 | 1.46 | 2.01 | 2.47 | 2.53 | 1.75 | 1.83 | 2.61 |
| GTACCAAGGTCAATAGGTCGTTGATGAGTAGGCG | 6.19 | 4.5 | 0.864 | 3.74 | 0.614 | 5.37 | 5.15 | 5.05 | 2.14 | 4.13 | 2.92 | 4.42 | -0.00557 | 0.159 | 2.8 | 4.09 | 0.916 | 4.91 | 0.768 | 5.2 |
| ATCTCTAGGTAAAAGTTCAGTTAATCCCGAGGAT | 1.31 | 1.89 | 1.81 | 1.34 | 1.19 | 4.56 | 8.35 | 7.9 | 8.17 | 8.69 | 1.85 | 3.99 | 1.85 | 1.29 | 2.13 | 2.28 | 2.02 | 1.85 | 1.39 | 2.24 |
| TCTATTAGTTGCTTAGGGCAACCGAAACAGCGGA | 0.577 | 0.582 | 0.0862 | 0.602 | 0.556 | 0.886 | -0.0516 | 1.87 | 3.56 | 2.88 | 2.15 | 0.552 | 0.453 | 1.28 | 0.448 | 0.524 | 0.123 | 0.386 | 0.367 | 0.946 |
| CCTAGTTGGACAGGAGGTCACACACCGGATATGA | 3.17 | 3.27 | 1.86 | 3.19 | 0.666 | 4.11 | 2.52 | 2.96 | 0.938 | 2.35 | 0.493 | 2.64 | 0.73 | 0.338 | 3.06 | 4.13 | 1.32 | 4.3 | 1.71 | 3.23 |
| AGAATGAGGTTTAGATCAGGGAAACAGAATACAT | 0.0195 | -0.0666 | -0.0558 | -0.395 | -0.223 | -0.306 | 0.649 | 0.00462 | 0.223 | 0.354 | -0.558 | -0.176 | 0.757 | 0.896 | -0.0172 | -0.27 | -0.0808 | -0.0668 | 0.721 | -0.105 |
| GCTGCTAGGTCAGGTTGGCCAGCTAACGGGTACG | 1.01 | 0.472 | -0.875 | 0.118 | -0.715 | 1.32 | 0.322 | 0.756 | -0.322 | 0.219 | 2.74 | 2.24 | -0.719 | -0.956 | 0.0382 | -0.079 | -0.624 | 0.336 | -0.755 | 3.1 |
